Reference: PubChem BioAssay (EPA / NIEHS)
“And” between values parts separate entries of the source, which are not always exact repeats. Equal entries are not always repeated. A structure can be active in one record and inactive in another. The source made the active and inactive calls. How the source made its calls: active means hit-call score of the fitted dose curve at least 0.9, where 1 is the maximum; inactive means score below 0.9.

Columns and labels:
[1] = ATG_DR4_LXR_CIS: Attagene CIS-FACTORIAL HepG2 Assay for human Liver X Receptor (LXR), DR4 submotif (AID 2282929); settings: HepG2 Attagene DR4 cis-reporter, mRNA transcription; AC50: actives raise or lower the signal unless noted; outcome: actives raise or lower the signal unless noted
Outline: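 After transient transfection with multiplexed cis-promoter reporter units, HepG2 cells received test chemicals for 24 h. Reporter mRNA induction, detected by fluorescence after RT-PCR and capillary electrophoresis, was scored relative to DMSO.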

[2] = target: Aryl hydrocarbon receptor (Homo sapiens) (UniProt P35869); test: ATG_Ahr_CIS: Attagene CIS-FACTORIAL HepG2 Assay for human Aryl Hydrocarbon Receptor (Ahr) (AID 2282930); settings: HepG2 AhR cis-factorial reporter transcription; actives raise or lower the signal
Aryl hydrocarbon receptor (Homo sapiens), sequence (P35869 whole entry, looked up): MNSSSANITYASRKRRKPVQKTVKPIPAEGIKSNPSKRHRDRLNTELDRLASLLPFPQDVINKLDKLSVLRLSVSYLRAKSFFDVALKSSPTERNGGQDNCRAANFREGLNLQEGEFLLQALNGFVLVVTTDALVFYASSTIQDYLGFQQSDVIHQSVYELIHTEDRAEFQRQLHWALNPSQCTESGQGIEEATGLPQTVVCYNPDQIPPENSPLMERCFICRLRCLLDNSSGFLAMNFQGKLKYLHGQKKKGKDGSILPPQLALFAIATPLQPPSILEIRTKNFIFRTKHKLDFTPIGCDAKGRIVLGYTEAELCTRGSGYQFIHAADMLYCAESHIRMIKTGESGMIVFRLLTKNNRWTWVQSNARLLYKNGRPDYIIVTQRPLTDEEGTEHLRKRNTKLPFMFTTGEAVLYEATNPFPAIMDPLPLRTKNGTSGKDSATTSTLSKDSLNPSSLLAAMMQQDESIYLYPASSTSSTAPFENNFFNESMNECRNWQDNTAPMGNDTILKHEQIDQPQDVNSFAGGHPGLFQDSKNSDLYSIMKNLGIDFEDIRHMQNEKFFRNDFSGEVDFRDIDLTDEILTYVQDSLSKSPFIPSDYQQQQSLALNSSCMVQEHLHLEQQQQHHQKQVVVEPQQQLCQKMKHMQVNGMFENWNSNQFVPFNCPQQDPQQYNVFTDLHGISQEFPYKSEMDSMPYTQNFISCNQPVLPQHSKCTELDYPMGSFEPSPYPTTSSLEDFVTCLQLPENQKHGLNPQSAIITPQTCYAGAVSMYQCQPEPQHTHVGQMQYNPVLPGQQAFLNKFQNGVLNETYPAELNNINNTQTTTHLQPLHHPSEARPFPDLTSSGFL
Outline: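 Reporter mRNA levels, quantified by RT-PCR and fluorescent capillary electrophoresis, reflect endogenous AhR transcriptional activity in HepG2 cells carrying transfected cis-promoter reporter constructs. Readout at 24 h post-dose; gain or loss fitted against DMSO baseline.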

[3] = ATG_AP_2_CIS: Attagene CIS-FACTORIAL HepG2 Assay for human Activator Protein 2 (AP-2) (AID 2282932); settings: HepG2 AP-2 cis-reporter, Attagene transcription factor profiling; AC50: actives raise or lower the signal unless noted; outcome: actives raise or lower the signal unless noted
Outline: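 Transiently transfected HepG2 cells are exposed to chemical for 24 h. Reporter transcripts are then measured as fluorescence following RT-PCR and capillary separation, and gain- or loss-of-signal is fitted relative to DMSO.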

[4] = ATG_BRE_CIS: Attagene CIS-FACTORIAL HepG2 Assay for human Bone Morphogenetic Protein (BMP) Response Element (BRE) (AID 2282933); settings: HepG2 BMP response element reporter, Attagene transcription factor profiling; actives raise or lower the signal
Outline: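 HepG2 cells transiently transfected with multiplexed cis-element reporter units were dosed with chemical for 24 h. Reporter mRNA was measured by RT-PCR with fluorescent labelling, HpaI digestion and capillary electrophoresis; bidirectional fitting relative to DMSO.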

[5] = target: Retinoic acid receptor alpha (Homo sapiens) (UniProt P10276); test: ATG_DR5_RAR_CIS: Attagene CIS-FACTORIAL HepG2 Assay for human Retinoic Acid Receptor Alpha (RARE), DR5 submotif (AID 2282934); settings: HepG2 Attagene cis-factorial RARE DR5 reporter, mRNA; actives raise or lower the signal;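 on AC50: reporter responds to endogenous RAR alpha beta and gamma in HepG2 not RARA alone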
Retinoic acid receptor alpha (Homo sapiens), sequence (P10276 whole entry, looked up): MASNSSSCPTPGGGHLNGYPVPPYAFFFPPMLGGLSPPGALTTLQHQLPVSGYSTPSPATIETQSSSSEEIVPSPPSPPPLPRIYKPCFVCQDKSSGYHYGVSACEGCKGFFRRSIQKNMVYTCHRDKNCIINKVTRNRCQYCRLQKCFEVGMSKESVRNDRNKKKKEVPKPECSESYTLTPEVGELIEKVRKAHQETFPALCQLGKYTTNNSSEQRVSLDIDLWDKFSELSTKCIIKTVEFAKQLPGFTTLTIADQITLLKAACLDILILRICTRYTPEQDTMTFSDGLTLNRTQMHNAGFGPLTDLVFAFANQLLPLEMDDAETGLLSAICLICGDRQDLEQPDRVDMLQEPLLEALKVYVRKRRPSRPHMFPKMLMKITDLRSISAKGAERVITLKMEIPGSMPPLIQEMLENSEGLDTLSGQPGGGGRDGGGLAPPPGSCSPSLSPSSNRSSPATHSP
Outline: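 Reporter transcripts from a DR5-regulated unit, measured via RT-PCR plus capillary electrophoresis, reflect endogenous RAR activity in transiently transfected human HepG2 liver cells. Exposure lasted 24 h; gain or loss of signal scored against DMSO.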

[6] = target: Transcription factor E2F1 (Homo sapiens) (UniProt Q01094); test: ATG_E2F_CIS: Attagene CIS-FACTORIAL HepG2 Assay for human E2F Transcription Factor 1 (AID 2282935); settings: HepG2 Attagene cis-reporter, E2F reporter RNA transcripts; actives raise or lower the signal
Transcription factor E2F1 (Homo sapiens), sequence (Q01094 whole entry, looked up): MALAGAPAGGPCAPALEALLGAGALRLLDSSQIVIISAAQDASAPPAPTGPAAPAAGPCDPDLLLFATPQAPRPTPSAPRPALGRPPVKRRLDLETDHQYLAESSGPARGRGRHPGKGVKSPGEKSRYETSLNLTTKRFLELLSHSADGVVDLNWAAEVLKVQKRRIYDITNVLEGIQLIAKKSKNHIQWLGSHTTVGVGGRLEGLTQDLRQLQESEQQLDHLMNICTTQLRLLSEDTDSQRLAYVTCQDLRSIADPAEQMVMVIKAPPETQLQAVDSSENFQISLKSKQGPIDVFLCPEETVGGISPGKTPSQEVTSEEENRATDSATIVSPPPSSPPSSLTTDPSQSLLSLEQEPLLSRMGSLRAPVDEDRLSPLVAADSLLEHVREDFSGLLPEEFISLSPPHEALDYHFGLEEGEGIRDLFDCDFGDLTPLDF
Outline: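 Fluorescent RT-PCR products, digested with HpaI for 2 h at 37 C, are separated by capillary electrophoresis. Source RNA comes from transfected HepG2 cultures treated for 24 h.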

[7] = ATG_E_Box_CIS: Attagene CIS-FACTORIAL HepG2 Assay for human Enhancer Box (E-box) (AID 2282936); settings: HepG2 E-box cis-reporter transcription, actives raise or lower the signal
Outline: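 Fluorescent reporter fragments separated by capillary electrophoresis gave the signal; mRNA came from HepG2 cells transfected with cis-element reporters and treated 24 h. Curves fitted bidirectionally relative to DMSO controls.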

[8] = ATG_M_61_CIS: Attagene CIS-FACTORIAL HepG2 Assay for M61 Transcription Factor (Internal Marker) (AID 2282937); settings: HepG2 Attagene CIS-FACTORIAL M61 internal marker reporter; actives raise or lower the signal
Outline: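 Using transiently transfected HepG2 liver cells, reporter transcript levels were assessed 24 h post-dosing by RT-PCR and capillary electrophoresis. Changes in either direction were fitted relative to DMSO controls.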

[9] = ATG_EGR_CIS: Attagene CIS-FACTORIAL HepG2 Assay for human Early Growth Response 1 (EGR1) (AID 2282938); settings: HepG2 Attagene CIS-FACTORIAL EGR reporter mRNA; actives raise or lower the signal
Outline: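 Fluorescent capillary-electrophoresis signal of reporter cDNA fragments serves as read-out. HepG2 cells bear transiently transfected cis-promoter reporter units and are exposed 24 h; gain- or loss-of-signal is fitted against DMSO.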

[10] = ATG_M_19_CIS: Attagene CIS-FACTORIAL HepG2 Assay for M19 Transcription Factor (Internal Marker) (AID 2282939); settings: HepG2 Attagene CIS-FACTORIAL M19 internal marker reporter; actives raise or lower the signal
Outline: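 HepG2 cells transiently transfected with cis-regulated multiple reporter transcription units were dosed for 24 h; reporter mRNA was quantified by RT-PCR, 6-FAM primer-extension labelling, HpaI digestion and capillary electrophoresis, with bidirectional fitting against DMSO baseline.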

[11] = target: Hepatocyte nuclear factor 3-beta (Homo sapiens) (UniProt Q9Y261); test: ATG_FoxA2_CIS: Attagene CIS-FACTORIAL HepG2 Assay for human Forkhead box A2 (FOXA2) (AID 2282942); settings: HepG2 cis-reporter transcription factor activity, 24 h; actives raise or lower the signal
Hepatocyte nuclear factor 3-beta (Homo sapiens), sequence (Q9Y261 whole entry, looked up, the tested form may be a part): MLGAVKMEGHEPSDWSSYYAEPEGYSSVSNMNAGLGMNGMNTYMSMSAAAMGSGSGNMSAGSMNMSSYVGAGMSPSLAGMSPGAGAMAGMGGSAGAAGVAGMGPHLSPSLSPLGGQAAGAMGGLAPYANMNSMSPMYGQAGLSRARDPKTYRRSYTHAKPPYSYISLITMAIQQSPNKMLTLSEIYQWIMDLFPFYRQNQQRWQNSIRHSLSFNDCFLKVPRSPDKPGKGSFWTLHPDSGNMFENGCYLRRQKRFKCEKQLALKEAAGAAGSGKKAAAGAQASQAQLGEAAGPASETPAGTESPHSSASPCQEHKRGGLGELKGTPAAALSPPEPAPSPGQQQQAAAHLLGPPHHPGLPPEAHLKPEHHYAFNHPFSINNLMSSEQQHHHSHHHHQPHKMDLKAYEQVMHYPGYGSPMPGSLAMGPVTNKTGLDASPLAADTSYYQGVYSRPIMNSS
Outline: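 Fluorescence signal of reporter cDNA fragments, separated by capillary electrophoresis, reflects endogenous transcription factor activity in transfected HepG2 after 24 h. Both increases and decreases fitted against DMSO.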

[12] = ATG_FoxO_CIS: Attagene CIS-FACTORIAL HepG2 Assay for human Forkhead box O (FoxO) (AID 2282943); settings: HepG2 Attagene cis-reporter, FoxO element, mRNA; actives raise or lower the signal
Outline: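 Endogenous transcription factor activity read from multiplexed cis-promoter reporter transcripts in transiently transfected HepG2, 24 h after dosing. Reporter RNA measured via RT-PCR plus capillary electrophoresis of FAM-labeled products; gain or loss relative to DMSO.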

[13] = ATG_GATA_CIS: Attagene CIS-FACTORIAL HepG2 Assay for human GATA Binding Protein (AID 2282944); settings: HepG2 GATA cis-element reporter, Attagene multiplex mRNA; actives raise or lower the signal
Outline: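 HepG2 cells transiently transfected with multiplexed cis-element reporter units reflecting endogenous transcription factor activity; reporter mRNA measured after 24 h dosing by RT-PCR, 6-FAM labeling, HpaI digestion and capillary electrophoresis. Bidirectional fitting versus DMSO baseline.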

[14] = ATG_GLI_CIS: Attagene CIS-FACTORIAL HepG2 Assay for human Zinc Finger Protein GLI1 (AID 2282945); settings: HepG2, Attagene cis-factorial reporter mRNA, GLI element; actives raise or lower the signal
Outline: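 Bidirectional curve fits relative to DMSO, using reporter mRNA levels from RT-PCR plus capillary electrophoresis. Cells were HepG2 transiently carrying cis-regulated reporter constructs, harvested 24 h after dosing.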

[15] = target: Bile acid receptor (Homo sapiens) (UniProt Q96RI1); test: ATG_IR1_CIS: Attagene CIS-FACTORIAL HepG2 Assay for human Nuclear Receptor Subfamily 1 Group H Member 4 (NR1H4), IR1 submotif (AID 2282946); settings: IR1 reporter transcription, actives raise or lower the signal
Bile acid receptor (Homo sapiens), sequence (Q96RI1 whole entry, looked up): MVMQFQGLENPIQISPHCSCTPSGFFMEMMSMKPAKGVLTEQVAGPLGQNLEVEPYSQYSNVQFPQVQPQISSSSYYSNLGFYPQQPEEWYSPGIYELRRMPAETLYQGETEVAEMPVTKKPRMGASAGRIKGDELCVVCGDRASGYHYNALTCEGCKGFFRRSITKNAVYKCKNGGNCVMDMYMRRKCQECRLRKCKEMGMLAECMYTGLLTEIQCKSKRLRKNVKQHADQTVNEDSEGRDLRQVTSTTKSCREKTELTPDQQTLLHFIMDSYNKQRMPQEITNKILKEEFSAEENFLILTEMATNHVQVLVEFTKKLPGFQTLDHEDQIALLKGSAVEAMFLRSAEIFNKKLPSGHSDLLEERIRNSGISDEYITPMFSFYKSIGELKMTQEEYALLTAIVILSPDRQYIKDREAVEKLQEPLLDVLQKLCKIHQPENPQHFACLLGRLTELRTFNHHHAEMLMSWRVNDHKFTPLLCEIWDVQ
Outline: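 HepG2 cells transiently transfected with multiplexed cis-element reporter units read endogenous transcription factor activity. After 24 h compound exposure, reporter mRNA was quantified by RT-PCR, fluorescent labelling, HpaI digestion and capillary electrophoresis; bidirectional fitting versus DMSO baseline.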

[16] = ATG_GRE_CIS: Attagene CIS-FACTORIAL HepG2 Assay for human Glucocorticoid Response Elements (GRE) (AID 2282947); settings: HepG2 GRE cis-reporter, Attagene multiplex mRNA; AC50: actives raise or lower the signal unless noted; outcome: actives raise or lower the signal unless noted
Outline: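 Multiplexed cis-reporter mRNA induction, HepG2, 24 h post-dose. RT-PCR, FAM-labelled, HpaI-digested amplicons by CE. Bidirectional fit vs DMSO.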

[17] = ATG_ISRE_CIS: Attagene CIS-FACTORIAL HepG2 Assay for human Interferon Regulatory Factor 1 (IRF1) binding to an Interferon-Stimulated Response Element (ISRE) (AID 2282948); settings: HepG2 ISRE cis-reporter (Attagene), mRNA transcription readout; actives raise or lower the signal
Outline: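 Multiplexed mRNA reporter readout in human liver HepG2 cells: cis-element-driven reporters transfected, compound added for 24 h, transcripts amplified, fluorescently labelled and sized by capillary electrophoresis; curve fitting bidirectional against DMSO.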

[18] = ATG_AP_1_CIS: Attagene CIS-FACTORIAL HepG2 Assay for human Activator Protein 1 (AP-1) (AID 2282931); settings: HepG2 Attagene cis-factorial AP-1 reporter mRNA; actives raise or lower the signal
Outline: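 After 24 h incubation with test chemical, RNA from transfected HepG2 cells was reverse-transcribed, amplified, fluorescently labelled and digested before capillary electrophoresis. Reporters were driven by cis-regulatory promoters; activity fitted bidirectionally versus DMSO.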

[19] = ATG_ERE_CIS: Attagene CIS-FACTORIAL HepG2 Assay for Estrogen Response Element (ERE) (AID 2282940); settings: HepG2 ERE cis-reporter, Attagene RNA transcript; actives raise or lower the signal
Outline: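 HepG2 cells transiently transfected with cis-promoter-driven multiplexed reporter transcription units report endogenous TF activity. After 24 h compound exposure, reporter mRNA is quantified by RT-PCR with capillary electrophoresis fluorescence; bidirectional fitting versus DMSO baseline.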

[20] = ATG_Ets_CIS: Attagene CIS-FACTORIAL HepG2 Assay for human Erythroblast Transformation Specific (ETS) (AID 2282941); settings: HepG2 ETS cis-reporter transcription; AC50: actives raise or lower the signal unless noted; outcome: actives raise or lower the signal unless noted
Outline: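 Cis-regulated reporter mRNA induction in HepG2 (transient transfection), 24 h exposure, RT-PCR plus capillary electrophoresis detection; DMSO serves as negative control and baseline.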

Measured: AC50

CC(=O)CC(C)C
not listed: [18] | [19] | [20]
inactive: all other assays above

Clc1ccc2c(Cl)ccnc2c1
active: [4] 65.6 µM
not listed: [2] | [14] | [17]
inactive: all other assays above

O=C(NCc1ncc(C(F)(F)F)cc1Cl)c1c(Cl)cccc1Cl
active: [1] 81.4 µM | [6] 43.1 µM
not listed: [2]
inactive: all other assays above

CCCCCCCCCCCCCCC
not listed: [2] | [15] | [19]
inactive: all other assays above

CC1COCc2cc3c(cc21)C(C)(C)C(C)C3(C)C (stereo not drawn)
active: [1] 158 µM | [3] 173 µM | [5] 100 µM | [6] 159 µM | [7] 179 µM | [9] 152 µM | [13] 158 µM
not listed: [2] | [18]
inactive: all other assays above

O=P(O)(O)CCC(F)(F)C(F)(F)C(F)(F)C(F)(F)C(F)(F)C(F)(F)C(F)(F)C(F)(F)F
not listed: [2] | [12] | [17]
inactive: all other assays above

N=C(N)c1ccc(OCCCCCOc2ccc(C(=N)N)cc2)cc1
active: [1] 116 µM | [4] 23.3 µM | [7] 137 µM | [19] 23.2 µM
not listed: [2] | [9] | [15] | [17] | [18] | [20]
inactive: all other assays above

O=C1NS(=O)(=O)c2ccccc21
not listed: [2] | [15] | [16] | [19]
inactive: all other assays above

CC(O)COc1ccccc1 (stereo not drawn)
not listed: [2] | [14] | [17] | [19]
inactive: all other assays above

Cc1ccc(C)c(S(=O)(=O)O)c1
not listed: [2] | [15] | [16] | [19]
inactive: all other assays above

CCOC(=O)CN[C@@H](C(=O)N1CC[C@H]1C(=O)NCc1ccc(/C(N)=N/O)cc1)C1CCCCC1
not listed: [2] | [3] | [14]
inactive: all other assays above

CCCCCc1ccc(O)cc1
active: [1] 33 µM | [19] 2.4 µM
not listed: [2] | [3] | [13] | [14]
inactive: all other assays above

CC(C)c1c(C(=O)Nc2ccccc2)c(-c2ccccc2)c(-c2ccc(F)cc2)n1CC[C@@H](O)C[C@@H](O)CC(=O)O
active: [1] 136 µM and 42.6 µM | [5] 161 µM | [7] 28.2 µM | [9] 94.5 µM and 28.3 µM
inactive: [3] | [4] | [5] | [6] | [7] | [8] | [10] | [20] | [11] | [13] | [14] | [16] | [17]

O=P(O)(O)CCC(F)(F)C(F)(F)C(F)(F)C(F)(F)C(F)(F)C(F)(F)F
not listed: [2] | [14] | [17] | [18] | [20]
inactive: all other assays above

O=C(C=C(O)C(F)(F)F)C(F)(F)F
not listed: [2] | [13]
inactive: all other assays above

CCCCC(CC)C(=O)O (stereo not drawn)
not listed: [2] | [5] | [9] | [14] | [15] | [16] | [17] | [19]
inactive: all other assays above

CC1CCC(C(=O)O)CC1 (stereo not drawn)
active: [19] 30.5 µM
not listed: [2] | [3]
inactive: all other assays above

CCO[Si](CCC1CCC2OC2C1)(OCC)OCC (stereo not drawn)
not listed: [2] | [13]
inactive: all other assays above

CCCCC=O
not listed: [2] | [5] | [12] | [19]
inactive: all other assays above

CCc1cccc(CC)c1NC(=O)C(=O)O
not listed: [2] | [3] | [13] | [17] | [18] | [20]
inactive: all other assays above

O=c1cc(-c2ccccc2)oc2ccc3ccccc3c12
active: [19] 1.19 µM and 521 nM
not listed: [2] | [5] | [12] | [15] | [16]
inactive: all other assays above
